Holding throughout (details): modulator concentration 10 µM
The subject of test [1] is RAW-Dual (murine macrophage reporter line). The experiment in a line: NF-kB reporter (SEAP) activity fold change vs agonist alone; higher = enhanced NF-kB activity. In outline:
(§1)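 Compound reached 10 μM final in each well by pin transfer, onto RAW-Dual murine macrophage reporter cells seeded at 50 000 per well in 384-well plates. After 1 hour at 37 °C, the cells were stimulated overnight with a PRR agonist. SEAP in the supernatant was read with QUANTI-Blue at 620 nm absorbance for NF-κB, and Lucia luciferase was read with QUANTI-Luc luminescence for IRF. Each signal was turned into fold change against the mean agonist-only control on the same plate, and two replicate plates were averaged with propagated errors.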

The test system is the same in test [2]. The experiment in a line: IRF reporter (Lucia luciferase) activity fold change vs agonist alone; higher = enhanced IRF activity. In outline: as §1
The test system is the same in test [3]. The experiment in a line: viability score (confluency relative to resting cells, overnight) (fraction); higher = more viable, active = viable (0.7 or more). In outline:
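A compound met the cutoff when both of two confluency masks exceeded 70% of resting cells. Those masks were made with IncuCyte software from IncuCyte images of RAW-Dual macrophages treated overnight at 10 μM final. This is the basis of the viability score, which is confluency relative to resting cells.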

The mark [4] stands for this setting: agonist: CpG ODN 1826 0.5 ug/mL.

SMILES strings stand for the structures. ± gives the standard deviation.

Take `CNC(=O)c1cccc(-c2noc(C3CN(C(=O)NC4CCCCC4)C3)n2)c1`: the NF-kB reporter in test [1] (setting [4]) was 1.06 ± 0.053; in test [1] (agonist: LPS 0.1 ug/mL), 1.11 ± 0.11; in test [1] (agonist: MPLA […]), 1.03 ± 0.091. Further, the IRF reporter is 1.06 ± 0.065 in test [2] (agonist: 3'3'-cGAMP 10 ug/mL), 1.21 ± 0.1 in test [2] (agonist: LPS 0.1 ug/mL) and 1.17 ± 0.13 in test [2] (agonist: MPLA […]). Besides, the viability score in test [3] was 1 (active).
As to `CN(C)CC/C=C1\c2ccccc2COc2ccccc21.Cl`, the values for the NF-kB reporter in test [1] (setting [4]), in test [1] (agonist: LPS 0.1 ug/mL) and in test [1] (agonist: MPLA […]) were 0.888 ± 0.038, 1.06 ± 0.15 and 1.36 ± 0.096, respectively. Moreover, the figures for the IRF reporter in test [2] (agonist: 3'3'-cGAMP 10 ug/mL), in test [2] (agonist: LPS 0.1 ug/mL) and in test [2] (agonist: MPLA […]) were 0.434 ± 0.02, 0.73 ± 0.14 and 0.876 ± 0.3, respectively. Besides, the viability score in test [3] is 1.01 (active).
Regarding `COC(=O)C1=CN(CC2CCCO2)C=C(C(=O)OC)C1c1ccc(Cl)cc1` (stereo not drawn), the NF-kB reporter turned out to be 0.999 ± 0.19 in test [1] (setting [4]), 0.992 ± 0.11 in test [1] (agonist: LPS 0.1 ug/mL) and 1.44 ± 0.54 in test [1] (agonist: MPLA […]). Besides, the results for the IRF reporter in test [2] (agonist: 3'3'-cGAMP 10 ug/mL), in test [2] (agonist: LPS 0.1 ug/mL) and in test [2] (agonist: MPLA […]) were 0.94 ± 0.025, 1.04 ± 0.13 and 1.07 ± 0.11, respectively. In addition, the viability score in test [3] is 1 (active).
For `CCN1CCN(S(=O)(=O)c2ccc(Oc3ccccc3)cc2)CC1`, the NF-kB reporter in test [1] (setting [4]) is 1 ± 0.061; in test [1] (agonist: LPS 0.1 ug/mL), 1.01 ± 0.11; in test [1] (agonist: MPLA […]), 1.09 ± 0.036. The IRF reporter in test [2] (agonist: 3'3'-cGAMP 10 ug/mL) turned out to be 0.905 ± 0.043; in test [2] (agonist: LPS 0.1 ug/mL), 1.09 ± 0.1; in test [2] (agonist: MPLA […]), 1.03 ± 0.21. In addition, the viability score in test [3] was 0.996 (active).
Turning to `O=C(CN1CCCCC1)NN=Cc1ccccc1OCc1ccccc1`, the results for the NF-kB reporter in test [1] (setting [4]), in test [1] (agonist: LPS 0.1 ug/mL) and in test [1] (agonist: MPLA […]) were 0.948 ± 0.08, 1.01 ± 0.1 and 0.927 ± 0.04, respectively. The IRF reporter stood at 0.99 ± 0.1 in test [2] (agonist: 3'3'-cGAMP 10 ug/mL), 1.02 ± 0.082 in test [2] (agonist: LPS 0.1 ug/mL) and 1.14 ± 0.18 in test [2] (agonist: MPLA […]). Also, the viability score in test [3] was 0.995 (active).
On to `CCOC(=O)C1=C(C)NC(C)=C(C(=O)OCC)C1c1ccc(N(C)C)cc1`, for which the NF-kB reporter in test [1] (setting [4]) was 1.14 ± 0.13; in test [1] (agonist: LPS 0.1 ug/mL) it was 1.07 ± 0.071; in test [1] (agonist: MPLA […]), 1.24 ± 0.069. Besides, the values for the IRF reporter in test [2] (agonist: 3'3'-cGAMP 10 ug/mL), in test [2] (agonist: LPS 0.1 ug/mL) and in test [2] (agonist: MPLA […]) were 0.855 ± 0.16, 1.04 ± 0.095 and 0.94 ± 0.24, respectively. For the same molecule, in test [3], the viability score is 0.996 (active).
For `Cc1ccc(NC(=O)C(C#N)=Cc2ccc(-c3cccc([N+](=O)[O-])c3)o2)cc1`, the NF-kB reporter in test [1] (setting [4]) came out at 1.07 ± 0.084; in test [1] (agonist: LPS 0.1 ug/mL), 1.06 ± 0.094; in test [1] (agonist: MPLA […]), 0.904 ± 0.054. Besides, the figures for the IRF reporter in test [2] (agonist: 3'3'-cGAMP 10 ug/mL), in test [2] (agonist: LPS 0.1 ug/mL) and in test [2] (agonist: MPLA […]) were 1 ± 0.076, 1.46 ± 0.1 and 1.18 ± 0.14, respectively. Besides, in test [3], the viability score was 1.01 (active).
For `Cc1cncc(CN2CCC(=C3c4ccc(Cl)cc4CCc4cccnc43)CC2)c1.O=C(O)/C=C/C(=O)O`, the values for the NF-kB reporter in test [1] (setting [4]), in test [1] (agonist: LPS 0.1 ug/mL) and in test [1] (agonist: MPLA […]) were 1.46 ± 0.14, 1.19 ± 0.096 and 1.73 ± 0.23, respectively. The IRF reporter was determined as 0.931 ± 0.097 in test [2] (agonist: 3'3'-cGAMP 10 ug/mL), 0.799 ± 0.092 in test [2] (agonist: LPS 0.1 ug/mL) and 1.29 ± 0.16 in test [2] (agonist: MPLA […]). In test [3], the viability score is 1 (active).
On to `Cc1ccsc1C(=CCCN1CCC[C@@H](C(=O)O)C1)c1sccc1C`, for which the figures for the NF-kB reporter in test [1] (setting [4]), in test [1] (agonist: LPS 0.1 ug/mL) and in test [1] (agonist: MPLA […]) were 1.06 ± 0.084, 1.06 ± 0.053 and 0.972 ± 0.033, respectively. The IRF reporter in test [2] (agonist: 3'3'-cGAMP 10 ug/mL) was determined as 0.857 ± 0.056; in test [2] (agonist: LPS 0.1 ug/mL) it was 0.961 ± 0.05; in test [2] (agonist: MPLA […]), 0.732 ± 0.082. Also, the viability score in test [3] is 0.997 (active).
Take `CC(=NN1CCN(C2c3ccccc3-c3ccccc32)CC1)c1ccccc1O`: the values for the NF-kB reporter in test [1] (setting [4]), in test [1] (agonist: LPS 0.1 ug/mL) and in test [1] (agonist: MPLA […]) were 0.953 ± 0.12, 0.94 ± 0.052 and 0.962 ± 0.069, respectively. Besides, the IRF reporter in test [2] (agonist: 3'3'-cGAMP 10 ug/mL) came out at 1.02 ± 0.036; in test [2] (agonist: LPS 0.1 ug/mL) it was 1.35 ± 0.12; in test [2] (agonist: MPLA […]), 0.984 ± 0.086. Also, the viability score in test [3] is 1.02 (active).
As for `O=C(Nc1cc(C(F)(F)F)cc(C(F)(F)F)c1)c1cc2ccccc2o1`, the NF-kB reporter in test [1] (setting [4]) was found to be 0.961 ± 0.082; in test [1] (agonist: LPS 0.1 ug/mL), 1.05 ± 0.08; in test [1] (agonist: MPLA […]), 0.952 ± 0.12. The IRF reporter in test [2] (agonist: 3'3'-cGAMP 10 ug/mL) came to 0.953 ± 0.042; in test [2] (agonist: LPS 0.1 ug/mL), 1.32 ± 0.25; in test [2] (agonist: MPLA […]), 1.03 ± 0.29. Further, the viability score in test [3] is 1.01 (active).
In the case of `CS(=O)(=O)N(CC(=O)Nc1ccccc1Cl)c1ccc(Cl)c(C(F)(F)F)c1`, the figures for the NF-kB reporter in test [1] (setting [4]), in test [1] (agonist: LPS 0.1 ug/mL) and in test [1] (agonist: MPLA […]) were 0.753 ± 0.067, 1.08 ± 0.062 and 0.874 ± 0.052, respectively. Further, the figures for the IRF reporter in test [2] (agonist: 3'3'-cGAMP 10 ug/mL), in test [2] (agonist: LPS 0.1 ug/mL) and in test [2] (agonist: MPLA […]) were 1.52 ± 0.11, 1.35 ± 0.14 and 1.25 ± 0.2, respectively. Besides, in test [3], the viability score is 0.961 (active).
As to `CCOC(=O)C1=C(CC)OC(N)=C(C#N)C1c1cccc(Oc2ccc(Cl)cc2)c1` (stereo not drawn), the NF-kB reporter in test [1] (setting [4]) worked out at 0.746 ± 0.058; in test [1] (agonist: LPS 0.1 ug/mL) it was 0.662 ± 0.05; in test [1] (agonist: MPLA […]), 0.769 ± 0.073. Also, the values for the IRF reporter in test [2] (agonist: 3'3'-cGAMP 10 ug/mL), in test [2] (agonist: LPS 0.1 ug/mL) and in test [2] (agonist: MPLA […]) were 0.281 ± 0.0095, 1.13 ± 0.18 and 1.12 ± 0.2, respectively. In addition, in test [3], the viability score is 0.972 (active).
`N#Cc1ccnc(N2C(=O)CC[C@H]2C(=O)N(c2cncc(F)c2)[C@H](C(=O)NC2CC(F)(F)C2)c2ccccc2Cl)c1`: the NF-kB reporter in test [1] (setting [4]) amounted to 1.26 ± 0.3; in test [1] (agonist: LPS 0.1 ug/mL) it was 1.04 ± 0.07; in test [1] (agonist: MPLA […]), 1.26 ± 0.08. In addition, the IRF reporter was 1.09 ± 0.055 in test [2] (agonist: 3'3'-cGAMP 10 ug/mL), 1.28 ± 0.2 in test [2] (agonist: LPS 0.1 ug/mL) and 1.17 ± 0.12 in test [2] (agonist: MPLA […]). The viability score in test [3] is 1 (active).

Values taken from the supplement of paper PMC10646978.
